Results reported in PubChem BioAssay (NCI).
The panel holds about 83,000 compounds, 20% with a hit somewhere; the sample as a whole holds those more often.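 A percent growth of 40 corresponds to 60% growth inhibition; 0 means no net growth; -100 means all cells died. Active threshold: below 10.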 Activity calls are given as the source filed them.

Tests used:
Assay in all cases: NCI-60 one-dose screen, 48 h (100 = growth as untreated, 0 = no growth, -100 = all killed)
[1] = tested on: HT29 colon; settings: 10 µM unless noted
[2] = tested on: SNB-75 CNS; settings: 10 µM unless noted
[3] = tested on: SNB-19 CNS; settings: 10 µM unless noted
[4] = tested on: U251 CNS; settings: 10 µM unless noted
[5] = tested on: PC-3 prostate; settings: 10 µM unless noted
[6] = tested on: SK-MEL-5 melanoma; settings: 10 µM unless noted
[7] = tested on: UACC-62 melanoma; settings: 10 µM unless noted
[8] = tested on: LOX IMVI melanoma; settings: 10 µM unless noted
[9] = tested on: SK-MEL-28 melanoma; settings: 10 µM
[10] = tested on: SK-MEL-2 melanoma; settings: 10 µM unless noted

Measured: growth

COc1cc(C(C)n2cc(-c3ccccc3)nn2)ccc1OC1CCCC1 (stereo not given)
inactive: [1] 82.4% | [2] 75.5% | [3] 79.2% | [4] 79% | [5] 65.2% | [6] 25.9% | [7] 63.6% | [8] 60.6% | [9] 98.8% | [10] 72.9%

Cc1sc2ncnc(Sc3nc4ccccc4[nH]3)c2c1C
active: [1] -64.4% | [2] -85.4% | [3] -21.7% | [4] -80.9% | [5] -43.3% | [6] -96.9% | [7] -91.8% | [8] -80% | [9] -92.5% | [10] -81.6%

CCCCC1CCc2cccc3c(SCC(=O)N(C)c4ccc(Cl)cc4)cc[n+]1c23 (stereo not given)
inactive: [1] 106% | [2] 109% | [3] 97.2% | [4] 108% | [5] 106% | [6] 102% | [7] 96.3% | [8] 99.7% | [9] 105% | [10] 111%

Cc1nc(Nc2cn[nH]c2C(=O)Nc2ccc(CN3CCN(C)CC3)cc2)c2ccsc2n1
inactive: [1] 66.1% | [2] 37.7% | [3] 107% | [4] 92.8% | [5] 69.8% | [6] 90.3% | [7] 93.9% | [8] 72.8% | [9] 107% | [10] 111%

CN1C(=O)N(C)C2(c3ccccc3)OC(=S)NC12c1ccccc1 (stereo not given)
inactive: [1] 89.1% | [2] 87.6% | [3] 98.4% | [4] 98.7% | [5] 92.4% | [6] 104% | [7] 92.5% | [8] 98.7% | [9] 102% | [10] 102%

Cc1ccc(C2CC(c3ccc(Nc4nc(NCCO)nc(Nc5ccc(Cl)cc5)n4)cc3)=NN2c2cc(Cl)cc(Cl)c2)cc1 (stereo not given)
inactive: [1] 107% | [2] 85.2% | [3] 106% | [4] 97.4% | [5] 98.9% | [6] 92.4% | [7] 89.5% | [8] 98.7% | [9] 105% | [10] 122%

COc1ccc2sc(N(Cc3cccnc3)C(=O)c3ccc(C#N)cc3)nc2c1
inactive: [1] 23.4% | [2] 74% | [3] 98.6% | [4] 67.4% | [5] 78.2% | [6] 80.9% | [7] 86.9% | [8] 75.9% | [9] 50.2% | [10] 109%

O=C(Nc1ccc(N2CCNCC2)cc1)c1[nH]ncc1Nc1ncnc2sc3c(c12)CCC3
active: [1] -67.3% | [2] -99.5% | [3] -99.5% | [4] -96.5% | [5] -83.6% | [6] -97.4% | [7] -85.1% | [8] -91.4% | [9] -84.7% | [10] 4.15%

O=S(=O)(c1ccc(NC(=S)NC23CC4CC(CC(C4)C2)C3)cc1)N1CCCCC1
inactive: [1] 94.1% | [2] 93.3% | [3] 99.9% | [4] 85.2% | [6] 87.7% | [7] 80.8% | [8] 96.9% | [9] 95% | [10] 106%
active: [5] 8.79%

C#CCn1cc(C=C2C(=O)N(C)C(=O)N(C)C2=O)c2cc(Cl)ccc21
inactive: [1] 118% | [2] 91.6% | [3] 105% | [4] 113% | [5] 103% | [6] 99.5% | [7] 94% | [8] 96.8% | [9] 113% | [10] 95.5%

CN1CCN(Cc2ccc(C(=O)Nc3cncc(C#Cc4cnc(N)c5ccccc45)c3)cc2C(F)(F)F)CC1
inactive: [7] 42.7%
active: [1] -53.2% | [2] -96.4% | [3] -47.5% | [4] -70.5% | [5] -18.8% | [6] -94.6% | [8] -92.4% | [9] -85.5% | [10] -53.9%

Nc1nc(-c2cnccn2)nn1-c1nc2ccccc2s1
inactive: [1] 99.7% | [2] 96.4% | [3] 98.2% | [4] 93.5% | [5] 99.4% | [6] 92.2% | [7] 101% | [8] 105% | [9] 104% | [10] 99.5%

C=C(C)CCC(C)N1CCC(N2CCC(C(=O)NCCc3ccccc3)CC2)CC1 (stereo not given)
inactive: [1] 39.3% | [2] 105% | [3] 102% | [4] 77.4% | [5] 59.7% | [6] 10.9% | [7] 68.9% | [8] 63.1% | [9] 90% | [10] 99.3%

COc1ccc(/C=C2/SC(=O)N(CC(=O)N3CCN(c4cc5c(cc4F)c(=O)c(C(=O)O)cn5C4CC4)CC3)C2=O)cc1
inactive: [1] 99.2% | [2] 86.4% | [3] 101% | [4] 101% | [5] 104% | [6] 101% | [7] 97.3% | [8] 93.9% | [9] 107% | [10] 108%

COc1ccc(C)c2sc(N(Cc3cccnc3)C(=O)c3ccc(C#N)cc3)nc12
active: [4] 1.87% | [6] -62.2% | [7] -33.3% | [8] -7.23%
inactive: [1] 16% | [2] 15.4% | [3] 12.4% | [5] 16% | [9] 15.9% | [10] 13.1%

CC(=O)Nc1nc2c(s1)CCc1c-2cn(S(=O)(=O)c2ccccc2)c1-c1ccccc1
inactive: [1] 78.1% | [2] 82.8% | [3] 93.6% | [4] 62.4% | [5] 40.9% | [6] 43.9% | [7] 58% | [8] 47.1% | [9] 95.1% | [10] 94.5%

Nc1ccc(-c2nc3cc(Oc4ccc(Oc5ccc6[nH]c(-c7ccc(N)cc7)nc6c5)cc4)ccc3[nH]2)cc1
inactive: [1] 70.2% | [2] 115% | [3] 110% | [4] 96.6% | [5] 115% | [6] 87.5% | [7] 58.8% | [8] 99.2% | [9] 101% | [10] 82.1%

O=C1/C(=C\c2ccc[nH]2)c2ccccc2N1c1ccccc1
inactive: [1] 105% | [2] 84.7% | [3] 92.2% | [4] 99.3% | [5] 90.9% | [6] 90.5% | [7] 77% | [8] 96.4% | [9] 96.7% | [10] 106%

COC(=O)/C(CCC=C(C)C)=C1\[C@@H](OC(C)=O)C[C@@]2(C)[C@H]1C[C@@H](O)[C@H]1[C@@]3(C)CC[C@H](NCCO)[C@@H](C)[C@@H]3CC[C@@]12C
inactive: [1] 104% | [2] 100% | [3] 98.4% | [4] 103% | [5] 102% | [6] 102% | [7] 98% | [8] 94.2% | [9] 106% | [10] 109%

Nc1ccccc1-c1ccc(-c2ccc(Cl)cc2)c2c1[nH]c1ccccc12
inactive: [1] 67.4% | [2] 83% | [3] 81.8% | [4] 70.6% | [5] 14.1% | [6] 86.9% | [7] 60.3% | [8] 72.5% | [9] 97.1% | [10] 79.6%

COc1ccc(-c2cc(=O)c3c(OC)c4ccoc4c(/C=C/C=O)c3o2)cc1
active: [2] -1.37% | [8] -11.8%
inactive: [1] 79.1% | [3] 49% | [4] 16.4% | [5] 21.3% | [6] 32.1% | [7] 67.1% | [9] 89.1% | [10] 75.4%

CC(=O)c1ccc2oc(=O)n(Cc3ccc(C#N)cc3)c(=O)c2c1
inactive: [1] 112% | [2] 87.3% | [3] 104% | [4] 105% | [5] 97.5% | [6] 105% | [7] 97.9% | [8] 97.8% | [9] 104% | [10] 101%

COC(=O)C1=C(C)NC(C)=C(C(=O)OC)C(N2C(=O)CCC2=O)C1 (stereo not given)
inactive: [1] 98.5% | [2] 77.3% | [3] 99.9% | [4] 87.7% | [5] 84.6% | [6] 102% | [7] 83.8% | [8] 82.4% | [9] 95.5% | [10] 99.1%

COc1ccc(/C=C2\SC(=Nc3ccccc3)NC2=O)cc1
active: [1] -89.2% | [2] -97.9% | [3] -50% | [4] -90.1% | [5] -73.5% | [6] -97.2% | [7] -91% | [8] -82.9% | [9] -100% | [10] -84.8%

O=C(Nc1ccc(Cl)cc1)c1cc2ccccc2cc1OP(=O)(O)O
active: [6] 3.56% | [10] 7.63%
inactive: [1] 103% | [2] 24.2% | [3] 21.6% | [4] 18.8% | [5] 24.6% | [7] 35.4% | [8] 22.9% | [9] 35.9%

CCOC(=O)c1cc2c(n1Cc1cc(OC)c(OC)c(OC)c1)-c1oncc1CCC2
active: [1] 4.59% | [6] 8.95%
inactive: [2] 20.2% | [3] 72.1% | [4] 25.3% | [5] 37% | [7] 25.5% | [8] 27% | [9] 41.1% | [10] 54%

COc1cc(C=C2C(=O)N(C)C(=O)N(C)C2=O)cc(CN2CCCCC2)c1O
inactive: [1] 103% | [2] 89.8% | [3] 92.6% | [4] 99.6% | [5] 105% | [6] 100% | [7] 96.8% | [8] 98.7% | [9] 102% | [10] 102%
